Test results as given in PubChem BioAssay (NCATS).
Results filed as inconclusive are left out. The source made the active and inactive calls. Calls follow the shape of the dose curve; as a rule, active = well fitted inhibition curve with a large enough effect; inconclusive = small, poorly fitted or top-dose-only effect; inactive = flat fitted curve, though single readings scatter.

What was measured:
Experiment in all cases: qHTS profiling for inhibitors of Plasmodium falciparum proliferation (AID 504749); also: nearly all actives have a fitted effect of over 60% in size
Conditions in all cases: P. falciparum in erythrocytes, SYBR Green DNA, 72 h; series mostly up to 28.7 µM
ATS189 = tested on: ATS189
Summary of the method: (§1)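 In a 72 h erythrocytic culture (37 C, humidified, 5% CO2) at 2.5% hematocrit and 0.3% starting parasitemia, compounds were tested; SYBR Green I in detergent lysis buffer stained parasite DNA overnight.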

ATS95 = tested on: ATS95
Summary of the method: as §1

CP185 = tested on: CP185
Summary of the method: as §1

CP192 = tested on: CP192
Summary of the method: as §1

C2A = tested on: C2A
Summary of the method: as §1

CP194 = tested on: CP194
Summary of the method: as §1

CP201 = tested on: CP201
Summary of the method: as §1

AS120 = tested on: AS120
Summary of the method: as §1

CP191 = tested on: CP191
Summary of the method: as §1

AA1029 = tested on: AA1029
Summary of the method: as §1

Measured: Potency
Potency is read from the fitted curve at half-maximal effect.

CN(C)C(=O)Nc1ccc(Cl)c(Cl)c1
inactive: ATS189 | ATS95 | CP185 | CP192

CC1CCc2c(N3CCC(O)CC3)c(F)cc3c(=O)c(C(=O)O)cn1c23 (centres undefined)
inactive: ATS95 | C2A | CP192 | CP194 | CP201

CN(C)CCC[C@@]1(c2ccc(F)cc2)OCc2cc(C#N)ccc21
inactive: AS120 | ATS189 | ATS95 | C2A | CP185 | CP192 | CP194 | CP201

O=[N+]([O-])c1cccc(S(=O)(=O)NCCNS(=O)(=O)c2cccc([N+](=O)[O-])c2)c1
inactive: ATS189 | ATS95 | C2A | CP185 | CP192 | CP194 | CP201

CCN(CC)CCOc1ccc2c(c1)C(=O)c1cc(OCCN(CC)CC)ccc1-2
active: ATS189 11.2 µM | C2A 10 µM | CP185 12.6 µM

O=C(NC1CCN(CCc2c[nH]c3ccccc23)CC1)c1ccccc1
inactive: AS120 | ATS189 | ATS95 | C2A | CP185 | CP192 | CP194 | CP201
active: CP191 8.91 µM

COC(=O)C(c1ccccc1Cl)N1CCc2sccc2C1 (centres undefined)
inactive: C2A

CC(C)(Cc1c[nH]c2ccccc12)NCC(O)COc1ccccc1C#N (centres undefined)
inactive: CP192 | CP201
active: AA1029 8.91 µM

CN1CCC[C@@H]1CCO[C@](C)(c1ccccc1)c1ccc(Cl)cc1
inactive: AS120 | ATS189 | C2A | CP185 | CP192 | CP201

CC(C)[N+](C)(C)CC(O)COc1cccc2ccccc12 (centres undefined)
inactive: AS120 | ATS189 | ATS95 | CP201

CC(C)(C)NC[C@H](O)COc1nsnc1N1CCOCC1
active: ATS189 5.62 µM | CP191 7.08 µM
inactive: CP201

CN1CCN(c2c(F)cc3c(=O)c(C(=O)O)cn4c3c2SCC4)CC1
inactive: CP192 | CP194 | CP201

Cc1cc2c(OCC(CNC(C)(C)C)OC(=O)c3ccccc3)cccc2[nH]1 (centres undefined)
inactive: CP185 | CP192 | CP194 | CP201

Clc1cccc(C(c2ccc3nc[nH]c3c2)n2ccnc2)c1 (centres undefined)
inactive: CP185
active: AS120 11.2 µM | C2A 10 µM

O=C(CCN1CCN2CCCC2C1)N1c2ccccc2Sc2ccc(Cl)cc21 (centres undefined)
inactive: CP185 | CP192 | CP194 | CP201

CCC(C(=O)OCCOCCN(CC)CC)c1ccccc1 (centres undefined)
inactive: AS120 | ATS95 | C2A | CP185 | CP191 | CP192 | CP201

CN1CCN(CCC(=O)N2c3ccccc3Sc3ccc(C(F)(F)F)cc32)CC1
inactive: AS120 | ATS95 | C2A | CP192 | CP194 | CP201

CN1CCN(C2=Nc3ccccc3Sc3ccc(Cl)cc32)CC1
inactive: ATS189 | C2A | CP185 | CP192

N/C(=N\N=C\c1ccc(Cl)cc1)N/N=C/c1ccc(Cl)cc1
inactive: CP192 | CP194 | CP201
active: AS120 5.01 µM | ATS95 8.91 µM | C2A 8.91 µM | CP191 3.16 µM

CCCCCN=C(N)N/N=C/c1c[nH]c2ccc(OC)cc12
active: AS120 10 µM | ATS189 5.01 µM | CP191 7.94 µM
inactive: CP192

O=S(c1cc(Cl)cc(Cl)c1O)c1cc(Cl)cc(Cl)c1O
active: CP191 17.8 µM

CC(C)(C)CC(C)(C)c1ccc(O)c(-n2nc3ccccc3n2)c1
inactive: CP192 | CP194 | CP201
active: AA1029 12.6 µM

COc1ccc(CCN(C)CCCN2CCc3cc(OC)c(OC)cc3CC2=O)cc1OC
inactive: AS120 | ATS189 | ATS95 | C2A | CP185 | CP191 | CP192 | CP194 | CP201

NCc1ccccc1Sc1ccccc1CO
inactive: ATS189 | C2A | CP185 | CP191 | CP192 | CP201

CN(C)CCOC(c1ccc(Cl)cc1)c1ccccn1 (centres undefined)
inactive: C2A | CP192

CC(=O)O[C@H]1C[C@@H]2CC[C@@H]3[C@H](CC[C@@]4(C)[C@H]3C[C@H]([N+]3(C)CCCCC3)[C@@H]4OC(C)=O)[C@@]2(C)C[C@@H]1N1CCCCC1
inactive: AS120 | CP194

Cc1cc(CC(=O)O)c(C)n1-c1ccc(Cl)cc1
inactive: ATS189 | ATS95 | C2A | CP185 | CP192 | CP194 | CP201

Oc1c(Cl)cc(Cl)c(Cl)c1Cc1c(O)c(Cl)cc(Cl)c1Cl
active: AS120 11.2 µM | CP191 8.91 µM | CP194 10.7 µM | CP201 10.7 µM

CN1CCN(C2=Nc3cc(F)ccc3Cc3ccccc32)CC1
inactive: C2A | CP185 | CP191 | CP192 | CP201

Cn1c(=O)c2[nH]c(Br)nc2n(C)c1=O
inactive: AS120 | ATS189 | ATS95 | C2A | CP185 | CP191 | CP192 | CP194 | CP201
